Among the data in PubChem BioAssay AID2284353 (EPA ToxCast) are AC50 values, retold here.

Inconclusive results are not listed. Calls of active or inactive are those of the source. Rule for the calls: active = hit-call score of the fitted dose curve at least 0.9, where 1 is the maximum; inconclusive = response in the unintended direction; inactive = score below 0.9.

The experiment concerns Japanese medaka Peroxisome Proliferator-activated Receptor gamma (PPARg), gene 100304459. The experiment can be described thus: ATG_jmPPARg_EcoTox2: Attagene TRANS-FACTORIAL EcoTox-2 HepG2 Assay for Japanese medaka Peroxisome Proliferator-activated Receptor gamma (PPARg). The procedure: ATG_EcoTox2 is a cell-based, multiplexed assay created by modifying the existing Attagene TRANS-FACTORIAL system to include a panel of nuclear receptors from some or all the following species: human (Homo sapiens), african clawed frog (Xenopus laevis), rainbow trout (Oncorhynchus mykiss), japanese medaka (Oryzias latipes), and zebrafish (Danio rerio). The ECOTOX2-FACTORIAL format uses HepG2, a human liver cell line, with measurements taken at 24 hours after chemical dosing in a 24-well plate. ATG_jmPPARg_EcoTox2 is one of 29 assay components calculated in the ATG_EcoTox2 assay. It is designed to make measurements of mRNA induction, a form of inducible reporter, as detected with fluorescence intensity signals by Reverse transcription polymerase chain reaction (RT-PCR) and Capillary electrophoresis technology.The assay endpoint ATG_jmPPARg_EcoTox2 was analyzed in the positive analysis fitting direction relative to DMSO as the negative control and baseline of activity. Using a type of inducible reporter, measures of mRNA for gain-of-signal activity can be used to understand the reporter gene at the transcription factor-level as they relate to the gene PPARg. Furthermore, this assay endpoint can be referred to as a primary readout, because this assay has produced multiple assay endpoints where this one serves a reporter gene function. To generalize the intended target to other relatable targets, this assay endpoint is annotated to the nuclear receptor intended target family, where the subfamily is non-steroidal.
Human liver HepG2 cells are transiently transfected with multiple reporter transcription units (MRTUs) in 6-well plates using FuGene 6 reagent (Roche; 3 ml FuGene/1 mg DNA). The MRTU constructs are regulated by a cis-regulating element (promoter). Each RTU expresses a GAL4-UAS that regulates the transcription of a nearby target reporter gene sequence. A major difference between the CIS and TRANS system is that in CIS activities of endogenous TFs are measured, whereas the TRANS assay evaluates changes in activities of exogenous, chimeric NR-Gal4 proteins. […] At the end of 24 hour incubation, total RNA was isolated using TriZol reagent (Invitrogen). The isolated RNA is then reverse-transcribed using oligo(dT) primer and Mo-MLV reverse transcriptase (Invitrogen) with DNAse I (Ambion) treatment for 30 min. The one-tenth of the produced cDNA was amplified by PCR using Taq DNA polymerase (Invitrogen) and two reporter sequence-specific primers. The PCR products were fluorescently labeled by primer extension with 6-arboxyfluorescein (6-FAM) 5'-labeled reporter sequence-specific primer (2 min at 95 C, 20 s at 68 C and 10 min at 72 C) and these products were digested with 5U of HpaI (New England Biolabs) for 2h at 37 C. The fragments were purified using Qiaquick PCR columns (Qiagen), analyzed on an ABI 3130xL genetic analyzer (Applied Biosystems) with peak positions identified by using a set of X-rhodamine (ROX)-labeled MapMarker1000 molecular weight standards (BioVentures). The raw capillary electrophoresis data was processed using Attagraph software (Attagene).
As a reminder, the AC50 is the midpoint of the concentration-response curve, whichever way the signal moves. Consider `O=P(Oc1ccccc1)(Oc1ccccc1)Oc1ccccc1`, for which the half-maximal activity concentration (AC50) is 30.6 µM (active).

As to `[Cl][Sn]([c]1ccccc1)([c]1ccccc1)[c]1ccccc1`, the half-maximal activity concentration (AC50) is 0.382 µM (active).

Turning to `O=C(O)C(F)(F)C(F)(F)C(F)(F)C(F)(F)C(F)(F)C(F)(F)C(F)(F)F`, the AC50 was 75 µM (active). `CCCCOCN(C(=O)CCl)c1c(CC)cccc1CC`: the AC50 is 4.6 µM (active). In the case of `O=S(=O)(O)C(F)(F)C(F)(F)C(F)(F)C(F)(F)C(F)(F)C(F)(F)F`, the AC50 is 76.1 µM (active).
